Hits are enriched below; roughly 7.5% of the tested compounds scored in any of these assays.
Gal4-VP16 FLuc: counter-screen for ROR gamma inhibitors: Gal4-VP16 reporter; Drosophila S2 Gal4-VP16 UAS-luciferase, luminescence, 20 h; Potency, µM (series often up to 53.6 µM), inactives show top-dose activity, negative = inhibition, most hits filed as inhibitors; hit rate 3.5% among 310,000; AID 2546;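 also: Gal4-VP16 expression switched on by copper sulfate through the metallothionein promoter; potency is read from the fitted curve at half-maximal effect; nearly all actives have a fitted effect of over 50% in size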
RORgamma inh: inhibitors of mouse ROR gamma transcriptional activity | Drosophila S2 Gal4-RORgamma UAS-luciferase reporter, 20 h | Potency, µM (series often up to 53.6 µM), for inactives: at the highest dose activity change, negative = inhibition, most hits filed as inhibitors | hit rate 5.4% among 310,000 | AID 2551; also: potency is read from the fitted curve at half-maximal effect; nearly all actives have a fitted effect of over 60% in size
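Using a luciferase readout, inhibitors were identified by reduced reporter activity in Drosophila cells coexpressing a copper-inducible Gal4–ROR gamma fusion and UAS-driven Photinus luciferase, incubated 20 hr after 700 uM copper sulfate.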
B2AR arrestin: agonists driving beta-arrestin recruitment to human beta2-adrenergic receptor. P07550. beta-arrestin recruitment to beta2AR, cell-based reporter. Potency, µM (highest dose often 46.1 µM), for inactives: top-dose activation, actives largely listed as activators. hit rate 0.02% among 330,000. AID 492947;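 also: potency is read from the fitted curve at half-maximal effect; 0% = DMSO controls and full agonism = EC100 isoproterenol or metaproterenol; nearly all actives have a fitted effect of over 65% in size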
ELG1 repair inh: blocks ELG1-dependent DNA repair in HEK293T cells | hit rate 2.3% among 330,000 | Potency, µM (doses to about 46.1 µM), inactives show at the highest dose activity change, negative = inhibition, actives largely listed as inhibitors | HEK293T ELG1-luciferase reporter, luminescence, 16 h; DNA damage induced by 5-fluorouridine; also: potency is read from the fitted curve at half-maximal effect; nearly all actives have a fitted effect of over 55% in size
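Step one: seed 2,000 cells per well. Step two: pin-transfer compound or DMSO alongside 5-fluorouridine. Step three: incubate 16 hr, 37 °C, 5% CO2. Step four: add ONE-Glo, wait 30 min, read luminescence.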
TSHR antag: blocks TSH signaling through the human TSH receptor. P16473. TSHR-expressing cells, TSH-stimulated cAMP HTRF, 2 h; active compounds read low. activity change, negative = inhibition, % at 11.5 µM. hit rate 0.2% among 330,000;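 active = activity change below a set negative limit, meaning inhibition stronger than a set level, cut at about -70% in these data; inconclusive = activity change between two set negative limits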
Target sequence (P16473 whole entry, looked up): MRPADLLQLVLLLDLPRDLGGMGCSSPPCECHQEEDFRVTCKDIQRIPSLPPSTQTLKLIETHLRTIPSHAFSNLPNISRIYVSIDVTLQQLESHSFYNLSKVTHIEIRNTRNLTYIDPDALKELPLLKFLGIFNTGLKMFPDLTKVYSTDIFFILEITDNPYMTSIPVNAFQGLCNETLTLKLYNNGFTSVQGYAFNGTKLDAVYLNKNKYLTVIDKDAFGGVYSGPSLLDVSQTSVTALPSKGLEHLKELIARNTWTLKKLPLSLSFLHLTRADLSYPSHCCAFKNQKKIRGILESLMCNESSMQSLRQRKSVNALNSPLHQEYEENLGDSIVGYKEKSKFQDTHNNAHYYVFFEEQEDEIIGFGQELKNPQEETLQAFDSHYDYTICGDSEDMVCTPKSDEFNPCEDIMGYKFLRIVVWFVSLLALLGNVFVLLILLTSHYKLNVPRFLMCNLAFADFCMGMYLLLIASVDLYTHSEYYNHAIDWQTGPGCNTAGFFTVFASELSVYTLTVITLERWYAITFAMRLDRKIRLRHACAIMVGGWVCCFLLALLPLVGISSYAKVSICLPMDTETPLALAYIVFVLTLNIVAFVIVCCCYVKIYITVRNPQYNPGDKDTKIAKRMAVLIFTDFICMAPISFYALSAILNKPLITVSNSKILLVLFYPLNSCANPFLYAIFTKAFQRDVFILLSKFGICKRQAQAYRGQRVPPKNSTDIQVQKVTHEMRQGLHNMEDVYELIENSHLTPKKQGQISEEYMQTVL
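Cell-based HTRF cAMP assay; TSHR cells + compound, TSH EC80 (4nM final), 2 h, 37 deg C. Lysis with anti-cAMP cryptate and cAMP-d2, 30 min RT, read 665/620 nm.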
The depositor's hits bear a star; ? = inconclusive; . = no result given; [ ] = another dose, or the depositor's remark. Unless noted, calls follow the shape of the dose curve; as a rule, active = well fitted curve in the direction sought with a large enough effect; inconclusive = small, poorly fitted or top-dose-only effect, or another doubt; inactive = no such curve, though single readings can be large; an effect the other way counts as inactive or inconclusive. Unless noted, % is scaled to controls: 0 for no effect and ±100 for the full control effect.

SMILES | Gal4-VP16 FLuc | RORgamma inh | B2AR arrestin | ELG1 repair inh | TSHR antag
Cc1ccc(-n2c(SCc3ccc([N+](=O)[O-])cc3)nc3ccccc3c2=O)cc1 | -4% | 34% | 1% | -26% | -2
S=C(NCCc1ccccn1)Nc1ccccc1 | ? | 20µM* | 0% | ? | -11
CCOc1ccc(N(CC(=O)Nc2cc(C)cc(C)c2)S(C)(=O)=O)cc1 | 5% | 12% | 0% | 8% | -73*
C#CCOc1nc(Nc2cccc([N+](=O)[O-])c2)nc(OCC#C)n1 | -6% | 25% | 1% | 18µM* | -12
C=CCn1c(CCC(O)COCCC)n[nH]c1=S (centres undefined) | 3% | -19% | 0% | 6% | -9
CC(C)CCCNc1nc(N2CCOCC2)nc(N2CCOCC2)n1 | -6% | 3% | 0% | 10µM* | -7
Cn1c(-c2ccccc2)nc2cnccc21 | -2% | 1% | 0% | 80% | 0
CC(=C/c1ccccc1)/C=N/NC(=O)c1ccc2nc[nH]c2c1 | 8% | 9% | -1% | ? | 3
O=C(OCC(=O)N1CCc2ccccc21)c1c2c(nc3ccccc13)CCCCC2 | -9% | 31% | 0% | 23µM* | -18
Cc1cccc(-n2c(C)n[nH]c2=S)c1 | -10% | 11µM* | -1% | 15% | 3
CCOC(Cn1c(SCC(=O)Nc2cc(C)on2)nc2ccccc2c1=O)OCC | 7% | -9% | 0% | 0% | -11
Cc1c(C(=O)NC(=S)Nc2ccc3c4c(cccc24)CC3)cccc1[N+](=O)[O-] | 5µM* | 2.2µM* | 0% | -10% | -6
Cc1c(C)c2c(c(C)c1OC(=O)CCC(=O)O)CC[C@@](C)(CCC[C@H](C)CCC[C@H](C)CCCC(C)C)O2 | 4% | 17% | . | . | .
COc1ccc(-n2c(CCc3ccccc3)n[nH]c2=S)cc1 | -24% | 5µM* | 3% | 9% | -5
O=[N+]([O-])c1ccc(N/N=C\c2ccccc2OCc2ccccc2)cc1 | 2% | 17% | 0% | -2% | 0
Cc1ccc(OCC(=O)NNC(=S)NC(=O)c2cccs2)c(C)c1 | 11µM* | 10µM* | 0% | 14% | 10
O=C1CN(C(=O)c2ccc(Br)o2)C(c2ccccc2)c2cc(Cl)ccc2N1 (centres undefined) | 4% | 29% | 0% | 21µM* | 22
O=C(NCc1ccncc1)c1nc(-c2ccc(C(F)(F)F)cc2)no1 | ? | ? | 0% | -7% | -16
COc1ccc(/C=N/NC(=O)c2cccc([N+](=O)[O-])c2)cc1OC(=O)c1ccc(C)cc1 | ? | 5µM* | -1% | -5% | 0
CC1CC2(CC(C)(C(=O)CSc3n[nH]c(-c4ccccc4Cl)n3)OC2=O)C(=O)O1 (centres undefined) | ? | 10µM* | 0% | 24% | 11
COc1ccc(C2=Nn3c(nnc3-c3cccc(OC)c3)SC2)cc1 | 2% | 85% | . | . | .
NCCS(=O)O | -5% | -12% | . | . | 10
Oc1ccc(NC(=S)N=Nc2c(O)[nH]c3ccc(Br)cc23)cc1 | ? | 10µM* | 0% | 16µM* | -5
Cc1nn(-c2ccccc2)c(N)c1C(c1ccc(C(C)C)cc1)c1c(C)nn(-c2ccccc2)c1N | -5% | 22%[10 µM] | 0% | 8.2µM* | -13
O=C(NC1CCCCCC1)c1c2c(nc3ccccc13)CCN(Cc1ccccc1)C2 | -2% | 23% | 0% | ? | 9
SMILES | Gal4-VP16 FLuc | RORgamma inh | B2AR arrestin | ELG1 repair inh | TSHR antag
COc1ccccc1CCn1c(=O)c(CCc2ccccc2)nc2cncnc21 | -7% | -21% | . | . | .
Nc1[nH]nc2nc(N3CCCC3)nc(-c3ccccc3)c12 | -10% | ? | 0% | -1% | 13
NC(=S)NN=C1c2cc(OCCN3CCOCC3)ccc2-c2ccc(OCCN3CCOCC3)cc21 | 3.2µM* | 1.3µM* | 0% | ? | -6
Cc1cc(C(=O)N/N=C2/CC(C)CC(C)(C)C2)c(C)o1 (centres undefined) | -6% | -14% | 0% | 4% | 4
CCCOc1ccc(-c2c(C(=O)N/N=C/c3ccc(C)cc3)nnn2-c2nonc2N)cc1 | -13% | ? | 0% | -20% | 5
COc1cc(C(C[N+](=O)[O-])c2c(C)cc3ccccn23)ccc1O (centres undefined) | ? | 16µM* | 7% | 14% | -16
CC(=O)c1sc(N/N=C\c2ccc(Br)cc2)nc1C | ? | ? | 0% | ? | -10
COc1ccc(-n2nc(C(=O)NCC(=O)NCC3COc4ccccc4O3)c3ccccc3c2=O)c(OC)c1 (centres undefined) | 2% | 5% | 0% | -16% | -11
Cc1cccc(NS(=O)(=O)c2ccc(Br)s2)n1 | 1% | 16% | 0% | 12% | 4
CC1CCN(C(=O)c2[nH]cnc2C(=O)N[C@@H](Cc2ccccc2)C(=O)OC(C)(C)C)CC1 | 20µM* | ? | -1% | 14% | 2
CN(C)c1ccc(N=Nc2ccccc2Br)cc1 | ? | 8.9µM* | -1% | ? | 5
C#CCCCO/N=C1/C[C@@H](O)[C@@H](O)[C@@H]2[C@@H]3C(=O)N([C@@H](C)c4ccccc4)C(=O)[C@H]3CC[C@H]12 | -7%[10 µM] | 4%[10 µM] | . | . | .
Cc1ccc(C(=O)CSc2ccc(-c3cccnc3)nn2)cc1 | 2.5µM* | 112µM* | 0% | -4% | -7
CCCCc1n[nH]c(=S)n1Cc1ccc(C)cc1 | ? | 5.6µM* | 0% | 7% | -5
COCCn1c(=S)[nH]c2ncccc2c1=O | -20% | -22% | 0% | ? | -10
CC(=O)c1c(C)[nH]c(C(=O)N2CCN(c3cc(Cl)ccc3C)CC2)c1C | -3% | 5% | -1% | 3.7µM* | 3
C/C(CCc1ccccc1)=N\NC(=O)c1ccccc1[N+](=O)[O-] | -4% | -16% | -1% | 12% | 4
Fc1ccccc1CNC(=S)NCc1ccc(Cl)cc1 | ? | 7.9µM* | 0% | -19% | -19
COc1cccc(NC(=S)N(CCN(C)C)C(C)c2ccncc2)c1 (centres undefined) | -9% | -30% | 0% | -2% | 7
Cc1ccccc1NC(=S)N(CCN1CCOCC1)Cc1ccccc1F | -25% | 14µM* | 0% | -2% | 27
Cc1ccccc1N=C/C=C1/C=C(c2ccccc2)OC(C)(C)O1 | 1% | ? | 0% | 13µM* | 6
O=C(COC(=O)c1c2c(nc3ccccc13)CCCC2)Nc1ccc2c(c1)OCO2 | -10% | 21% | 0% | ? | -18
COc1ccccc1-c1n[nH]c(=S)n1N | -2% | -29% | 0% | 11% | -2
O=C(NNC(=S)Nc1cccc(C(F)(F)F)c1)c1cccc(Cl)c1 | ? | ? | 0% | -16% | -30
COc1ccc(-c2cc(C(=O)NNC3=NCCC3)c3c(C)nn(-c4ccccc4)c3n2)cc1 | ? | 0.32µM* | 0% | -2% | 0
CN1CCN(c2nc(-c3cccc(C#N)c3)nc3ccccc23)CC1 | -12% | -20% | . | . | .

Bioassay records as filed in PubChem BioAssay.
